Reference: the supplement of paper PMC11732987, “Enantioselective OTUD7B fragment discovery through chemoproteomics screening and high-throughput optimisation” (Communications Chemistry, 2025)

Tests used:
Assay in all cases: log2 ratio of Biotin-Ahx-Ub-VS probe labelling (fragment/DMSO); higher = less target engagement (more negative = stronger competition), active = hit call of the paper (q ≤ 0.05, log2 ratio ≤ -1)
Settings in all cases: compound concentration: 200 uM; treatment time: 3 h
USP19 = target: T1, USP19 (UniProt O94966)
T1 sequence (whole entry): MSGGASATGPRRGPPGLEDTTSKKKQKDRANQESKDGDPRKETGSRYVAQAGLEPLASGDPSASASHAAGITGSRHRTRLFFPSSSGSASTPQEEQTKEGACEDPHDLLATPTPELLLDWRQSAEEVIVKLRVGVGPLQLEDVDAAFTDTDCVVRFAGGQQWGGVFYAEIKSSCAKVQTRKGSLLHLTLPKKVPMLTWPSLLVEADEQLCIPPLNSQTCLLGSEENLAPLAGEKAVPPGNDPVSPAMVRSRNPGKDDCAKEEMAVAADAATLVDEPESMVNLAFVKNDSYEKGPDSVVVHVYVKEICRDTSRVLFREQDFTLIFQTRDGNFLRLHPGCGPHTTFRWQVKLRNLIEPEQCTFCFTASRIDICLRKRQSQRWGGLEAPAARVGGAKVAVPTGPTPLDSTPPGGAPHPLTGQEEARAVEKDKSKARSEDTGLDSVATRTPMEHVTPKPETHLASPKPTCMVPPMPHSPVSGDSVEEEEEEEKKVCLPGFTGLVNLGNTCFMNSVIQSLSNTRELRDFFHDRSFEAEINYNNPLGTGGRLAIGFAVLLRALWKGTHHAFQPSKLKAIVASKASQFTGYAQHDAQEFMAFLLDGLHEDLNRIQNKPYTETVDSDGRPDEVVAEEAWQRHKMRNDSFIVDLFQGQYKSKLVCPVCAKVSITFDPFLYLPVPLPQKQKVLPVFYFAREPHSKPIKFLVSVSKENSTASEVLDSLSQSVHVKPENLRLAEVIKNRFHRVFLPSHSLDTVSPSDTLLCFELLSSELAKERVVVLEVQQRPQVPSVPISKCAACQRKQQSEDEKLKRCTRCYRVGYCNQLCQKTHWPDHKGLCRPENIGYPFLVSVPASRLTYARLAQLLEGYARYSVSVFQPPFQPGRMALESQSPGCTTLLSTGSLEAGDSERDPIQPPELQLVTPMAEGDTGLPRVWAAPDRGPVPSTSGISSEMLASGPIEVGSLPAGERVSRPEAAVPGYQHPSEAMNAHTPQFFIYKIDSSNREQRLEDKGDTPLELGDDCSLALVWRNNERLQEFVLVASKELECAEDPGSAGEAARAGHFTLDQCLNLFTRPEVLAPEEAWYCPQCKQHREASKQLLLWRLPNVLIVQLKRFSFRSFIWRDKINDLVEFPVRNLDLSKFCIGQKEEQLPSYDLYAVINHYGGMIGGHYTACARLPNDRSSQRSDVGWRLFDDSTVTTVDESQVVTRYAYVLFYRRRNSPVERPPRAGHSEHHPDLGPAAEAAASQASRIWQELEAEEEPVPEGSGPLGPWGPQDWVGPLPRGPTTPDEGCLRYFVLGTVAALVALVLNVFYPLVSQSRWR
Outline: (§1)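 The table lists average log2 ratios of fragment over vehicle, from an unpaired t-test on global-median-normalised Spectronaut label-free quantities. Proteins with ≥2 unique peptides were used. Samples were HEK293T lysate (495 µg) treated in triplicate with fragment at 200 µM or vehicle for 3 h, then with Biotin-Ahx-Ub-VS (0.5 µM final) for 1 h, with labelled DUBs NeutrAvidin-enriched and run by diaPASEF LC-MS/MS.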

USP24 = USP24 (UniProt Q9UPU5)
Outline: as §1

USP25 = target: T2, USP25 (UniProt Q9UHP3)
T2 sequence (whole entry): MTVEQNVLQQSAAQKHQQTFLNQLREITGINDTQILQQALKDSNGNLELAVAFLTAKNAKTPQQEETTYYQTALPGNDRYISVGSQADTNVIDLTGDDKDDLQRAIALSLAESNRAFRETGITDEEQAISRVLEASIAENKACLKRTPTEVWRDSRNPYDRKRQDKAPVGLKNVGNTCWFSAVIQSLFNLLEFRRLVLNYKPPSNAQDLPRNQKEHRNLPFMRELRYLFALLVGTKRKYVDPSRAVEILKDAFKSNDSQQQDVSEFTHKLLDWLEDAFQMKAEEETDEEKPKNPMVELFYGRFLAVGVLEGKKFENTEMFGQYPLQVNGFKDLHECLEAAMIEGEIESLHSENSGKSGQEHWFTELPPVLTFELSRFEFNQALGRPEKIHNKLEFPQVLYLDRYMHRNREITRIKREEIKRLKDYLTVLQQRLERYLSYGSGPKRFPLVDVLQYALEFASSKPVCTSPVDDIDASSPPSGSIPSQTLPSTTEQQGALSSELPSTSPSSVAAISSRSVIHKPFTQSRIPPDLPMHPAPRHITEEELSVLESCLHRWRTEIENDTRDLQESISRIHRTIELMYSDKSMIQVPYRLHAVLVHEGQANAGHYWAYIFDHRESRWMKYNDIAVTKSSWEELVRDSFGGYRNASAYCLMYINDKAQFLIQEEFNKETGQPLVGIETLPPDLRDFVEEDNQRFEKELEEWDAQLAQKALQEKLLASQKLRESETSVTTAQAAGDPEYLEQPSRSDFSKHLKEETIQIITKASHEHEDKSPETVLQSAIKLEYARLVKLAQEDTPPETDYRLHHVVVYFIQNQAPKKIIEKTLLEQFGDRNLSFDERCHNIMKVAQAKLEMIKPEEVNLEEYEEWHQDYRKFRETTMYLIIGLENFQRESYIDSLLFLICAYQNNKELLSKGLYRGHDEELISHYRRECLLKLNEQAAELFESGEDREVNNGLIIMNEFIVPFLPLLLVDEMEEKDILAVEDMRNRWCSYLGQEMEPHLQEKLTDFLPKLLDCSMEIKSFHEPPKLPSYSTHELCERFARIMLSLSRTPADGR
Outline: as §1

USP28 = target: T3, USP28 (UniProt Q96RU2)
T3 sequence (whole entry): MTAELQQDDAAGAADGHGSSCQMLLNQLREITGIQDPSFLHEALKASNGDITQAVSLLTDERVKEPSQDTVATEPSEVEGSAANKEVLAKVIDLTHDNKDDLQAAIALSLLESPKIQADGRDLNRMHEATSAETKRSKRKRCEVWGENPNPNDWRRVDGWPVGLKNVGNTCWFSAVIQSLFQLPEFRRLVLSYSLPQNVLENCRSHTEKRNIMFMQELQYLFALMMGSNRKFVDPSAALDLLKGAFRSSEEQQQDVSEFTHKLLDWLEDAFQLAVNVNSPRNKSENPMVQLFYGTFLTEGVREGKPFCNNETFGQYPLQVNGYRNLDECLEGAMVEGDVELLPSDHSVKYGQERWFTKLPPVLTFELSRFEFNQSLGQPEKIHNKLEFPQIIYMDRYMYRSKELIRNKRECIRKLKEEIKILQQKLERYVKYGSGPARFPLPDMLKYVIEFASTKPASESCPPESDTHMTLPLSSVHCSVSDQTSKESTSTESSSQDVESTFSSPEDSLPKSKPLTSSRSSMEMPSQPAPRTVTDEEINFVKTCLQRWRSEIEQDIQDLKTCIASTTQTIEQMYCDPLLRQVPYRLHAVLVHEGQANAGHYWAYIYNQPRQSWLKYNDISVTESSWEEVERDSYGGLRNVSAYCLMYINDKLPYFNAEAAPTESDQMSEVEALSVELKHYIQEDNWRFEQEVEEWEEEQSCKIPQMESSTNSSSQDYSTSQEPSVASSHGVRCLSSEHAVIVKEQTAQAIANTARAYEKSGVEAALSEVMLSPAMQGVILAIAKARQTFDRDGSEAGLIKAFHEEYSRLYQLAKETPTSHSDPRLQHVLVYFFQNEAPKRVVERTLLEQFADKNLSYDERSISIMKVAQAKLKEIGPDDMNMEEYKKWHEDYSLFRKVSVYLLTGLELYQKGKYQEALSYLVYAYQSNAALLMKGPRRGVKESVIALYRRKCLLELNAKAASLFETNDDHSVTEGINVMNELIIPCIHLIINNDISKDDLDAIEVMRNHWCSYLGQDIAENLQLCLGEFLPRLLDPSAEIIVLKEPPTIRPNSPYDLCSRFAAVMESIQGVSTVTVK
Outline: as §1

Measured: log2 ratio of Biotin-Ahx-Ub-VS probe labelling

USP24, sequence (Q9UPU5 whole entry): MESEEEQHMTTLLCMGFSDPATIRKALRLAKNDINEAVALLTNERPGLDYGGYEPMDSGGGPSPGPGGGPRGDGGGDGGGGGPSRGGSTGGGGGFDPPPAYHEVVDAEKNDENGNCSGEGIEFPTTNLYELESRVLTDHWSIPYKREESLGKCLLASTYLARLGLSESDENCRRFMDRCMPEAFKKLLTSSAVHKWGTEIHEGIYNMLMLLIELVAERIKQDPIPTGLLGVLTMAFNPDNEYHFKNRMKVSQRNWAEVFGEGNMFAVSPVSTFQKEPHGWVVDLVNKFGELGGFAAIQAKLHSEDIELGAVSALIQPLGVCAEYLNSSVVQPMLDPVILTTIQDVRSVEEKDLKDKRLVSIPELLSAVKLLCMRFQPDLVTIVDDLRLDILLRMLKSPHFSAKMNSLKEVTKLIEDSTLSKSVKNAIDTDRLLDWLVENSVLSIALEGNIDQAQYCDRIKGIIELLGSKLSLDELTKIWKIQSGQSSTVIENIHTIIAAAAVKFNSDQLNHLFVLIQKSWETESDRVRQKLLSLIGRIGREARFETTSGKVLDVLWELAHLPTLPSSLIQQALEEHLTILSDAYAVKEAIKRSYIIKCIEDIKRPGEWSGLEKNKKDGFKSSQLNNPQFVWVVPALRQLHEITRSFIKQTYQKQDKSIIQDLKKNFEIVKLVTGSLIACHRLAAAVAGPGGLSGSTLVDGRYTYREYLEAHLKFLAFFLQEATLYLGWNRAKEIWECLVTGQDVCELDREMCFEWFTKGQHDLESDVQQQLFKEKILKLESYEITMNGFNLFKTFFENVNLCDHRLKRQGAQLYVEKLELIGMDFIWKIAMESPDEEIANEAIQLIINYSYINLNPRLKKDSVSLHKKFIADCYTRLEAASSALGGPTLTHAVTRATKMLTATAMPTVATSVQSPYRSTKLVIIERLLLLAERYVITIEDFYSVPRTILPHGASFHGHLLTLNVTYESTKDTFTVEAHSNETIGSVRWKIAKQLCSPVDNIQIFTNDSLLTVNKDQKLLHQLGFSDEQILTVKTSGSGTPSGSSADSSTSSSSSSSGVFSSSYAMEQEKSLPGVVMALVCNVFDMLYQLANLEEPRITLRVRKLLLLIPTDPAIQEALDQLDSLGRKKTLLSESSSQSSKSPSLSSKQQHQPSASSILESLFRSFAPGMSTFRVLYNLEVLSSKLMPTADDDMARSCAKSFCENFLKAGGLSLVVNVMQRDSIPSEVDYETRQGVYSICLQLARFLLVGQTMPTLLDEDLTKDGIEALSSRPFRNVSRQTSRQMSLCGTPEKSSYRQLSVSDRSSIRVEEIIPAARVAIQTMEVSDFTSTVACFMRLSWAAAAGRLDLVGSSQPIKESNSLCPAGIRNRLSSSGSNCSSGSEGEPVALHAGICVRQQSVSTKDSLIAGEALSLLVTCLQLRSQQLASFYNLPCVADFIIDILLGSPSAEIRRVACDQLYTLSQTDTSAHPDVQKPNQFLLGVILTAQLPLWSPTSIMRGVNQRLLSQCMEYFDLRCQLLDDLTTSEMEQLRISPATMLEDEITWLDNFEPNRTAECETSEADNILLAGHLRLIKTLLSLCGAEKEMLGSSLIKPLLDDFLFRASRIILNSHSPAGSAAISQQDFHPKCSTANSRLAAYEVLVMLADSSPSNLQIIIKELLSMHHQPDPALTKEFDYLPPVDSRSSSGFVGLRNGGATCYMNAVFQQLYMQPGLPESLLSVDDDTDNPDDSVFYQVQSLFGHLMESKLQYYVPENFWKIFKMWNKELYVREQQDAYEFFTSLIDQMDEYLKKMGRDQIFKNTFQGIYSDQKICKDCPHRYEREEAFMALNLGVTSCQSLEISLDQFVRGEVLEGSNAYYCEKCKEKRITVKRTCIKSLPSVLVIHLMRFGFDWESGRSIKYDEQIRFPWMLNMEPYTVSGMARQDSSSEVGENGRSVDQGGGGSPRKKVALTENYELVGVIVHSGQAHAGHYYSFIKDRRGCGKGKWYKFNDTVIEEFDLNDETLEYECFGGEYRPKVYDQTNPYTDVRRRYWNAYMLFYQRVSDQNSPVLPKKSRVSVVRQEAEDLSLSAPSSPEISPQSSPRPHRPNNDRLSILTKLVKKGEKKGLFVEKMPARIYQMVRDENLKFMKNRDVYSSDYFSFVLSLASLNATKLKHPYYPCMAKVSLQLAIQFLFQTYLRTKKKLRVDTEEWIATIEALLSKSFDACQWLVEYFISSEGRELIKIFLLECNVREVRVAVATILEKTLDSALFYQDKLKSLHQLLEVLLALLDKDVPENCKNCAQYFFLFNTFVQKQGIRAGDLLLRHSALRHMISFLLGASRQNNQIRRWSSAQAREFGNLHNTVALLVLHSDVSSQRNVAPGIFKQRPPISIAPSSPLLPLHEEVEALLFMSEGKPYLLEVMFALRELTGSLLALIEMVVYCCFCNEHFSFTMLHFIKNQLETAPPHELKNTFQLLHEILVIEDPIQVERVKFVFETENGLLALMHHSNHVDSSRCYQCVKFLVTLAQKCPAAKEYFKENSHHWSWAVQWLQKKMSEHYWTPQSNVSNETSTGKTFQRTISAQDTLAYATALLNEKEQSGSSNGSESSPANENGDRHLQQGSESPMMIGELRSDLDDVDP

O=C(CCl)N1CCC(c2ccn[nH]2)C1 (centres undefined)
inactive: USP19 -0.276 | USP24 -0.326 | USP25 -0.433 | USP28 -0.425
